Broadly, the AC50 is the concentration at which the activity in the assay is half-maximal.

Calls of active or inactive are those of the source. The calls were made as follows: active = hit-call score of the fitted dose curve at least 0.9, where 1 is the maximum; inactive = score below 0.9.

Settings in all cases: mRNA level, 48 h; actives raise or lower the signal
Read-out in assay [1]: Cytochrome P450 (CYP2B6), CYP2B6 (gene 1555)
Nature of the assay: LTEA_HepaRG_CYP2B6: Life Technologies and Expression Analysis (LTEA) Assay for Cytochrome P450 (CYP2B6) using HepaRG (AID 2283481). The gist of the method:
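HepaRG cells plated 48 h, switched to serum-free induction medium, then dosed 48 h (8 points, half-log from 100 uM, 0.5% DMSO). RNA isolated; CYP2B6 expression measured by qRT-PCR; gain or loss fitted relative to DMSO.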

Read-out in assay [2]: Cytochrome P450 2C19 (Homo sapiens) (UniProt P33261)
Put plainly: LTEA_HepaRG_CYP2C19: Life Technologies and Expression Analysis (LTEA) Assay for CYP2C19 using HepaRG (AID 2283482). The method in brief: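 Transcript levels of CYP2C19 were quantified by qRT-PCR after HepaRG cells were treated for 48 hours with test chemicals up to 100 uM (eight half-log concentrations, 0.5% DMSO vehicle). Gain or loss of signal was fitted relative to DMSO.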

Read-out in another assay: CYP2C8 (gene 1558)
Put plainly: LTEA_HepaRG_CYP2C8: Life Technologies and Expression Analysis (LTEA) Assay for CYP2C8 using HepaRG (AID 2283483). The method in brief:
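Differentiated HepaRG cells in serum-free induction medium exposed 48 h in duplicate to 8 half-log concentrations from 100 uM in 0.5% DMSO. CYP2C8 mRNA by qRT-PCR normalized to ACTB, GAPDH, POLR2A; bidirectional fit versus DMSO.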

Read-out in the next assay: CYP2C9 (gene 1559)
Nature of the assay: LTEA_HepaRG_CYP2C9: Life Technologies and Expression Analysis (LTEA) Assay for CYP2C9 using HepaRG (AID 2283484). The method in brief: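 Differentiated human HepaRG cells in serum-free induction medium were exposed 48 h to chemicals in 8-point half-log series from 100 uM (0.5% DMSO), in duplicate. CYP2C9 mRNA was measured by qRT-PCR, normalized to ACTB/GAPDH/POLR2A, with bidirectional fitting versus DMSO.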

Read-out in the next assay: CYP4A11 (gene 1579)
Put plainly: LTEA_HepaRG_CYP4A11: Life Technologies and Expression Analysis (LTEA) Assay for CYP4A11 using HepaRG (AID 2283486). The method in brief: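 HepaRG, 48 h chem exposure, 8 conc (100 uM top, half-log), 0.5% DMSO vehicle; qRT-PCR readout, housekeeping-gene normalized; bidirectional curve fit vs DMSO baseline.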

Read-out in assay [3]: DNA damage-inducible transcript 3 (DDIT3), DDIT3 (gene 1649)
Nature of the assay: LTEA_HepaRG_DDIT3: Life Technologies and Expression Analysis (LTEA) Assay for DNA damage-inducible transcript 3 (DDIT3) using HepaRG (AID 2283488). The gist of the method: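 HepaRG cells, 48 h after plating, exposed 48 h in serum-free induction medium to 8 half-log concentrations up to 100 uM in 0.5% DMSO, in duplicate. DDIT3 mRNA measured by TaqMan qRT-PCR, normalized to ACTB, GAPDH and POLR2A. Fitted bidirectionally against DMSO.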

Read-out in assay [4]: Pro-epidermal growth factor (Homo sapiens) (UniProt P01133)
Put plainly: LTEA_HepaRG_EGF: Life Technologies and Expression Analysis (LTEA) Assay for Epidermal growth factor (EGF) using HepaRG (AID 2283489). The gist of the method: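 HepaRG, 48 h dosing, 100 uM top, half-log x8, 0.5% DMSO. Readout: TaqMan qRT-PCR (Fluidigm array), housekeeping-normalized. Gain or loss of signal fit vs DMSO.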

Read-out in assay [5]: Ezrin (EZR), EZR (gene 7430)
Put plainly: LTEA_HepaRG_EZR: Life Technologies and Expression Analysis (LTEA) Assay for Ezrin (EZR) using HepaRG (AID 2283491). The gist of the method:
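EZR transcript levels came from Fluidigm qRT-PCR and were normalized to three housekeeping genes after 48 h chemical exposure of HepaRG cells. Dosing used an 8-point half-log series with a 100 uM top concentration in 0.5% DMSO, tested in duplicate; both directions were fitted versus vehicle.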

Read-out in assay [6]: Cytochrome P450 3A7 (Homo sapiens) (UniProt P24462)
Nature of the assay: LTEA_HepaRG_CYP3A7: Life Technologies and Expression Analysis (LTEA) Assay for CYP3A7 using HepaRG (AID 2283492). The method in brief:
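Human HepaRG liver cells, 48 h post-plating, switched to serum-free induction medium and exposed in duplicate for 48 h. Dosing: 100 uM top, half-log dilutions, 8 points, 0.5% DMSO vehicle. Read-out: CYP3A7 mRNA, gain or loss fitted against DMSO baseline.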

Read-out in another assay: CYP3A5 (gene 1577)
Put plainly: LTEA_HepaRG_CYP3A5: Life Technologies and Expression Analysis (LTEA) Assay for CYP3A5 using HepaRG (AID 2283493). The method in brief:
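HepaRG cells, plated 48 h then in serum-free induction medium, dosed in duplicate for 48 h with eight half-log concentrations up to 100 uM in 0.5% DMSO. Gene mRNA by Fluidigm TaqMan qRT-PCR, normalized to ACTB, GAPDH, POLR2A.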

Read-out in assay [7]: Fatty Acid-Binding Protein 1 (FABP1), FABP1 (gene 2168)
Put plainly: LTEA_HepaRG_FABP1: Life Technologies and Expression Analysis (LTEA) Assay for Fatty Acid-Binding Protein 1 (FABP1) using HepaRG (AID 2283494). The method in brief: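 Differentiated human HepaRG cells exposed 48 h in serum-free induction medium to eight half-log concentrations up to 100 uM (0.5% DMSO), duplicate. FABP1 mRNA by qRT-PCR, normalised to ACTB, GAPDH, POLR2A; bidirectional fitting against DMSO.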

Read-out in assay [8]: Cytochrome P450 4A22 (Homo sapiens) (UniProt Q5TCH4)
Nature of the assay: LTEA_HepaRG_CYP4A22: Life Technologies and Expression Analysis (LTEA) Assay for Cytochrome P450 4A22 (CYP4A22) using HepaRG (AID 2283495). The gist of the method:
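Readout is CYP4A22 transcript induction or loss, quantified by qRT-PCR and normalized to ACTB, GAPDH and POLR2A. Human HepaRG cells receive test chemicals for 48 h at eight half-log concentrations from 100 uM in 0.5% DMSO.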

Read-out in assay [9]: Cytochrome P450 7A1 (Homo sapiens) (UniProt P22680)
Nature of the assay: LTEA_HepaRG_CYP7A1: Life Technologies and Expression Analysis (LTEA) Assay for Cytochrome P450 7A1 (CYP7A1) using HepaRG (AID 2283496). The gist of the method:
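HepaRG cells plated 48 h, then switched to serum-free induction medium and exposed in duplicate for 48 h to 8-point half-log series from 100 uM in 0.5% DMSO. CYP7A1 mRNA by qRT-PCR (TaqMan), normalized to ACTB/GAPDH/POLR2A; bidirectional fit versus DMSO.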

Read-out in assay [10]: Glutathione S-Transferase (GSTA2), GSTA2 (gene 2939)
Put plainly: LTEA_HepaRG_GSTA2: Life Technologies and Expression Analysis (LTEA) Assay for Glutathione S-Transferase (GSTA2) using HepaRG (AID 2283497). The gist of the method:
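Differentiated human HepaRG cells were exposed in duplicate for 48 h in serum-free induction medium, 8 points from 100 uM top in half-log steps, 0.5% DMSO. GSTA2 mRNA was measured by TaqMan qRT-PCR, normalized to ACTB, GAPDH and POLR2A; bidirectional fit versus DMSO.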

Read-out in assay [11]: Glutamate-cysteine ligase catalytic (GCLC), GCLC (gene 2729)
Nature of the assay: LTEA_HepaRG_GCLC: Life Technologies and Expression Analysis (LTEA) Assay for Glutamate-cysteine ligase catalytic (GCLC) using HepaRG (AID 2283498). The method in brief:
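Differentiated HepaRG cells exposed 48 h in serum-free induction medium, eight-point half-log series topping at 100 uM in 0.5% DMSO, duplicates. GCLC mRNA by qRT-PCR normalized to ACTB, GAPDH and POLR2A, fitted bidirectionally versus DMSO.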

Read-out in assay [12]: growth arrest and DNA damage 45 (GADD45G), GADD45G (gene 10912)
Put plainly: LTEA_HepaRG_GADD45G: Life Technologies and Expression Analysis (LTEA) Assay for growth arrest and DNA damage 45 (GADD45G) using HepaRG (AID 2283499). The gist of the method:
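Gain or loss of GADD45G mRNA, quantified by TaqMan qRT-PCR against three housekeeping genes, is fitted in both directions relative to 0.5% DMSO. Human HepaRG cultures receive test chemical for 48 h at up to 100 uM.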

Read-out in assay [13]: Glutamate-cysteine ligase regulatory (GCLM), GCLM (gene 2730)
Put plainly: LTEA_HepaRG_GCLM: Life Technologies and Expression Analysis (LTEA) Assay for Glutamate-cysteine ligase regulatory (GCLM) using HepaRG (AID 2283500). The method in brief:
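Differentiated HepaRG cells exposed 48 h in serum-free induction medium to eight half-log concentrations up to 100 uM (0.5% DMSO). GCLM mRNA by TaqMan qRT-PCR, normalized to ACTB, GAPDH and POLR2A; bidirectional fit versus DMSO.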

Read-out in a further assay: CYP2E1 (gene 1571)
Put plainly: LTEA_HepaRG_CYP2E1: Life Technologies and Expression Analysis (LTEA) Assay for CYP2E1 using HepaRG (AID 2283485). The gist of the method:
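HepaRG cells, plated 48 h, then exposed 48 h in serum-free induction medium to eight half-log concentrations from 100 uM in 0.5% DMSO, duplicate. CYP2E1 mRNA by qRT-PCR, normalized to ACTB/GAPDH/POLR2A; bidirectional fit versus DMSO.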

Read-out in assay [14]: Cytochrome P450 3A4 (Homo sapiens) (UniProt P08684)
Nature of the assay: LTEA_HepaRG_CYP3A4: Life Technologies and Expression Analysis (LTEA) Assay for CYP3A4 using HepaRG (AID 2283487). The gist of the method: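 Differentiated HepaRG cells, plated 48 h, then dosed 48 h in serum-free induction medium with 0.5% DMSO, 8 half-log concentrations up to 100 uM, duplicate. CYP3A4 mRNA by qRT-PCR, normalized to ACTB/GAPDH/POLR2A; bidirectional fit versus DMSO.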

Read-out in assay [15]: Early growth response protein 1 (EGR1) transcription factor, EGR1 (gene 1958)
Put plainly: LTEA_HepaRG_EGR1: Life Technologies and Expression Analysis (LTEA) Assay for Early growth response protein 1 (EGR1) transcription factor using HepaRG (AID 2283490). The method in brief: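 Differentiated HepaRG cells in serum-free induction medium exposed 48 hours, duplicate, to 8 half-log concentrations up to 100 uM in 0.5% DMSO. EGR1 mRNA measured by TaqMan qRT-PCR, normalized to ACTB, GAPDH, POLR2A; bidirectional fit versus DMSO.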

Cytochrome P450 2C19 (Homo sapiens), sequence (P33261 whole entry, looked up): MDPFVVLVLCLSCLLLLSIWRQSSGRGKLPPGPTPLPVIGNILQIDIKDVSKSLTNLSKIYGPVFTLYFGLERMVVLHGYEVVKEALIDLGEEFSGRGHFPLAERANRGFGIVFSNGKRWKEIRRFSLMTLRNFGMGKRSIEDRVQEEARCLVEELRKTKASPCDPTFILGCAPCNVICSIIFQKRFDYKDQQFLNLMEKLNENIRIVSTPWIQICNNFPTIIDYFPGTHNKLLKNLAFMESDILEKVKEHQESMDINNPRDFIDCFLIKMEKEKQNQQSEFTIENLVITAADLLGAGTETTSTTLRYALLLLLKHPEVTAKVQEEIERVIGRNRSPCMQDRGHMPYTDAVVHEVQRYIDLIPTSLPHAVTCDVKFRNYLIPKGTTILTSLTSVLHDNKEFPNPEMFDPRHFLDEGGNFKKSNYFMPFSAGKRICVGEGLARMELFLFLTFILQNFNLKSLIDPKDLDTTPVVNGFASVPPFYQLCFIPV
Cytochrome P450 3A7 (Homo sapiens), sequence (P24462 whole entry, looked up): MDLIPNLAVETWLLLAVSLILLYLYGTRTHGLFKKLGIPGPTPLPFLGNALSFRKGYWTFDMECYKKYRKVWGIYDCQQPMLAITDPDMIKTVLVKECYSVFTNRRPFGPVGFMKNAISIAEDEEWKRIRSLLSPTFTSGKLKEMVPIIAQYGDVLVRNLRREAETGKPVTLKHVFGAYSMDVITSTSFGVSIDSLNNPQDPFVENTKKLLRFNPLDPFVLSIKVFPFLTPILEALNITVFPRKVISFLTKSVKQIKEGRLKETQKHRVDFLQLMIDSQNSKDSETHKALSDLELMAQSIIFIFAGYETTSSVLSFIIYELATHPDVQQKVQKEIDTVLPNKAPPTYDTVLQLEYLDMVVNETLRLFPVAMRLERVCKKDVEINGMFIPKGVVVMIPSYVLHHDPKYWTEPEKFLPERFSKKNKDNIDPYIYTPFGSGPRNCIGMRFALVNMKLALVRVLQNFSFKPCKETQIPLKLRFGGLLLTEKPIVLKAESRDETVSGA
Cytochrome P450 3A4 (Homo sapiens), sequence (P08684 whole entry, looked up): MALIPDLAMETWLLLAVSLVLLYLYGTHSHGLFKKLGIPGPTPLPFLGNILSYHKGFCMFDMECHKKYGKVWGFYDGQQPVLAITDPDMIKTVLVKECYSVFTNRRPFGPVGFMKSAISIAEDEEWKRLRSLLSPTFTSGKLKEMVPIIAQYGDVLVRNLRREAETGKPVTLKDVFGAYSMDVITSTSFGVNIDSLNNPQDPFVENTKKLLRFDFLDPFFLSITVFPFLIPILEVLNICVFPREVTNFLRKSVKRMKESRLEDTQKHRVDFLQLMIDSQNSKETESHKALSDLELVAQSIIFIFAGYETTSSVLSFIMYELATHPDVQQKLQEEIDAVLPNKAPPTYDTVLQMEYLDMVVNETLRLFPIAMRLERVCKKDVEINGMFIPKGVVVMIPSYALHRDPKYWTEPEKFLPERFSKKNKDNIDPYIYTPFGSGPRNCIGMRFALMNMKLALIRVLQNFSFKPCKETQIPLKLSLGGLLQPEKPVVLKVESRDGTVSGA

Take `OC(Cn1cncn1)(Cn1cncn1)c1ccc(F)cc1F`: the concentration at half-maximal activity (AC50) in assay [1] is 27.1 µM (active). In addition, the compound was called inactive (in assay [2]; with CYP2C8 (gene 1558); with CYP2C9 (gene 1559); with CYP4A11 (gene 1579); in assay [3]; in [4]). The result (in assay [5]; in [6]; with CYP3A5 (gene 1577); in [7]; in [8]; in assay [9]) was inactive. In addition, the call in assay [10], in [11], in assay [12] and in assay [13] was inactive.
`CCCC(CCC)C(=O)O`: the compound was called inactive (in assay [1]; in assay [2]; with CYP2C8 (gene 1558); with CYP2C9 (gene 1559); in the assay with CYP2E1 (gene 1571); in assay [14]). For the same compound, the outcome (in assay [3]; in assay [4]; in assay [15]; in [5]; in assay [6]; with CYP3A5 (gene 1577)) was inactive. Moreover, the result in assay [7], in assay [8], in assay [9], in assay [10], in assay [11] and in assay [12] was inactive. For the same compound, the call in assay [13] was inactive.
For `COc1cc(C(C)C)c2c(c1)S(=O)(=O)N(COc1cc(=O)n3cccc(OCCN4CCCCC4)c3n1)C2=O`, the concentration at half-maximal activity (AC50) is 22.5 µM (active) in [1]; 19.3 µM (active) in assay [2]; 19.9 µM (active) with CYP2C8 (gene 1558); 23.6 µM (active) with CYP2C9 (gene 1559); 17.2 µM (active) with CYP2E1 (gene 1571); 20.8 µM (active) with CYP4A11 (gene 1579). Further, the AC50 was 20.8 µM (active) in assay [14]; 8.03 µM (active) in assay [4]; 15.4 µM (active) in assay [15]; 23.6 µM (active) in assay [6]; 20.9 µM (active) with CYP3A5 (gene 1577); 21.7 µM (active) in assay [7]. The AC50 in assay [8] was 20.9 µM (active); in [9] it was 19.6 µM (active); in [10], 20.5 µM (active); in assay [11] it was 12.5 µM (active); in [12], 19.1 µM (active). For the same compound, the compound was classed as inactive in [3], in assay [5] and in assay [13].

The values above are taken from PubChem BioAssay (EPA / NIEHS).
